Compound activity deposited in PubChem by several laboratories.
Mtb FBA inh: Mtb FBA enzyme inhibitors, primary screen, biochemical, fluorescence, strain H37Rv. Fructose-bisphosphate aldolase (Mycobacterium tuberculosis (strain ATCC 25618 / H37Rv)), …. purified M. tuberculosis FBA, fluorescence read-out. inhibition, % at 1 µM. 360,000 compounds, 2.3% hits; in the data active = inhibition above about 27%;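 note: 0% = vehicle and 100% = reference inhibitor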
Yp Topo-I inh: Yersinia pestis topoisomerase I inhibitors, primary screen, biochemical, cleavage product accumulation, plate reader, single point; DNA topoisomerase I (Yersinia pestis CO92); Y. pestis Topo-I cleavage product accumulation; activity, % at 10 µM; 360,000 compounds, 0.064% hits; AID 504884, 2011; in the data active = activity above about 50%, passing the limit was not always enough
TcdB GH inh: TcdB glycohydrolase inhibitors, primary screen, biochemical, single point, plate reader; inhibition, % at 9.99 µM; 350,000 compounds, 0.24% hits; TcdB glycohydrolase enzymatic assay; Toxin B (Clostridioides difficile), P18177; in the data active = inhibition above about 10%
Target sequence (P18177 whole entry, looked up): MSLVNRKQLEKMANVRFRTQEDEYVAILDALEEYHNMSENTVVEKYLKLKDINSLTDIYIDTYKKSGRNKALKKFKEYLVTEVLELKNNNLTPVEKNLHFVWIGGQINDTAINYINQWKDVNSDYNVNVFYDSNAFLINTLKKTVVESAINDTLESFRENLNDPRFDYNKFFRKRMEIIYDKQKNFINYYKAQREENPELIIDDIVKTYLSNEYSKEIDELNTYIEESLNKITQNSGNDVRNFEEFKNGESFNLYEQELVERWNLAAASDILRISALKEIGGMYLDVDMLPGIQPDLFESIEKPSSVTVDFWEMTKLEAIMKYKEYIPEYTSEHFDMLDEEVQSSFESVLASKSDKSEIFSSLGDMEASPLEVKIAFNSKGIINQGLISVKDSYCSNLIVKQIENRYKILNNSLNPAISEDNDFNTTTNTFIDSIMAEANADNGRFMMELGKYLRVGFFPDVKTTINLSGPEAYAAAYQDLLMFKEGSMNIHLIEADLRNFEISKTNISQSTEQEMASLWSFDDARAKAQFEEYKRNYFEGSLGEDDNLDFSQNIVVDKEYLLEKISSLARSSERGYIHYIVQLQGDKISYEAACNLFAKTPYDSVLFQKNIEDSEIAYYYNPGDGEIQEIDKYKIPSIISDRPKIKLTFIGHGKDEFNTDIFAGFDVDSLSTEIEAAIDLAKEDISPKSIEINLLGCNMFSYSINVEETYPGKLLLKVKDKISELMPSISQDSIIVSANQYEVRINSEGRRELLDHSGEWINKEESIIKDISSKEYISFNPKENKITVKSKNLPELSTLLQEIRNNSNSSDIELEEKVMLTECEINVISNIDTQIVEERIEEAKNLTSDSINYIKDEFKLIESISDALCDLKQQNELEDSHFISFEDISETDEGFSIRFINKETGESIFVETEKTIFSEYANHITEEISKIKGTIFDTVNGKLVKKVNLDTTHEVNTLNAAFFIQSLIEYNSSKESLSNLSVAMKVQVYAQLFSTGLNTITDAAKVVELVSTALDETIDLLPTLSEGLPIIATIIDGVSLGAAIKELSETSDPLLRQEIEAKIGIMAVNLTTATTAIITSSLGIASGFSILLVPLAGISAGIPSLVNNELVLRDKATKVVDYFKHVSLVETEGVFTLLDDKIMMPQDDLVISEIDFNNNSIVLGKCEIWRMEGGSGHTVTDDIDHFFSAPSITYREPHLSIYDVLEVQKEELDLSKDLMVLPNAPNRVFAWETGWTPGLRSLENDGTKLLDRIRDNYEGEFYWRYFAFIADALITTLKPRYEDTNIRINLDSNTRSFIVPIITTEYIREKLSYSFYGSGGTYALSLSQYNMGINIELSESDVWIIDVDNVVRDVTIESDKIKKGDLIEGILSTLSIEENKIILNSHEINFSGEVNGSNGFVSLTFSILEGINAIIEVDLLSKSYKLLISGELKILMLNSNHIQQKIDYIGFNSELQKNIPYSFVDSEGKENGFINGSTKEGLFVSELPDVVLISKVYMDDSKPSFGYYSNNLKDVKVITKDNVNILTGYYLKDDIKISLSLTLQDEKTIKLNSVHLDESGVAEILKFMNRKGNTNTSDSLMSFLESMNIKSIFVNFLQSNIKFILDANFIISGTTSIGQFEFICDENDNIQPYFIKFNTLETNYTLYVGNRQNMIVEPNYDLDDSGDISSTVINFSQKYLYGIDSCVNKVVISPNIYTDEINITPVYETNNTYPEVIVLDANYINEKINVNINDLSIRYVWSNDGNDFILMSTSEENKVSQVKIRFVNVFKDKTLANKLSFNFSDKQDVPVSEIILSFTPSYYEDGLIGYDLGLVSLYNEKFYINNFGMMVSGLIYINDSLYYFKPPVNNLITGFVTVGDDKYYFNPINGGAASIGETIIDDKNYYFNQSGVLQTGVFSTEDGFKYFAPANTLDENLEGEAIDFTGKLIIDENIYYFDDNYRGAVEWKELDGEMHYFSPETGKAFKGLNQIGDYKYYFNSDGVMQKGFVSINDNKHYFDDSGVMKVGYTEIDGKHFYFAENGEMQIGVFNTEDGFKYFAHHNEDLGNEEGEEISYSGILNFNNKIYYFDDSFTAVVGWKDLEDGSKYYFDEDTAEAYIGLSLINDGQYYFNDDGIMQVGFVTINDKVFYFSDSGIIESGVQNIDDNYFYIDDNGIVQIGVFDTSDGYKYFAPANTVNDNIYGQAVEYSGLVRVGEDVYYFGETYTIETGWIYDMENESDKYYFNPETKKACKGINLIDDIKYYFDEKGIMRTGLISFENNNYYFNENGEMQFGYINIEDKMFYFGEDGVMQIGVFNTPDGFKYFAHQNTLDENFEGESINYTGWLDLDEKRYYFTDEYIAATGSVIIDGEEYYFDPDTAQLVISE
GDH-TPI inh: GDH-TPI coupling enzyme inhibitors, primary screen, artefact control for M. tuberculosis FBA inhibitor project, biochemical, absorbance, full deck; GDH-TPI coupled enzyme counterscreen, NADH absorbance; inhibition, % at 4.8 µM; 360,000 compounds, 1.2% hits; in the data active = inhibition above about 30%;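 note: 0% = DMSO wells and 100% = wells lacking the enzyme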
PrPC TRFRET: inhibitors of human cell surface prion protein PrPC, primary screen, cell-based, TR-FRET | TR-FRET read-out | inhibition, % at 13.8 µM | 370,000 compounds, 0.43% hits | AID 720596, 2013; in the data active = inhibition above about 24%; note: 0% = median of the test wells and 100% = reference compound wells
Active calls of the source: *; nt = no result shown; + = active, no number. Most compounds without a hit are left out; they make up all but 3.2% or so of the library.

SMILES	Mtb FBA inh	Yp Topo-I inh	TcdB GH inh	GDH-TPI inh	PrPC TRFRET
CCOCC(=O)Nc1ccc(-c2cn3cccnc3n2)cc1	+	-8	nt	27	-10
O=c1c2c([nH]c3ccccc13)CCCCC2	-1	-3	1	6	6
CCN(CC)C1=CC(=[N+]2CCCC2)CC(C)(C)C1	-5	0	nt	43*	5
COc1cc(/C=N/N2C(=O)c3ccccc3C2=O)ccc1O	2	-1	3	24	-5
CC(C)C#Cc1cnc2c(c1)C(=O)N([C@@H](C)CO)C[C@@H](C)[C@H](CN(C)Cc1ccccc1)O2	nt	nt	1	nt	nt
CC(C)C(=O)Nc1ccc2c(c1)C(=O)N(C)[C@@H]1CC[C@@H](CC(=O)O)O[C@@H]1CO2	nt	nt	-2	nt	nt
O=C(N/N=C/c1cn(-c2ccccc2)nc1-c1cc2ccccc2o1)c1ccccc1Br	3	-3	2	31*	-2
COc1ccc(C(=O)N/N=C/c2ccc(OC(=O)c3ccccc3)cc2)cc1	-4	7	nt	13	3
CCCC(=O)Nc1ccc(-c2cn3cccnc3n2)cc1	+	1	0	18	-8
C[C@H]1CN([C@@H](C)CO)S(=O)(=O)c2ccc(-c3ccncc3)cc2O[C@@H]1CN(C)Cc1ccc(Oc2ccccc2)cc1	nt	nt	20*	nt	nt
COc1ccc(/C=N/NC(=O)c2ccc(Cl)cc2)cc1Cn1cc(Cl)cn1	0	14	0	11	3
CO[C@H]1CN(C)C(=O)c2cc(NC(=O)Nc3ccccc3)ccc2OC[C@H](C)N(C(C)=O)C[C@@H]1C	nt	nt	2	nt	nt
Cc1ccc(NC(=O)Cn2nnc(C(=O)NCc3ccco3)c2N)cc1	-6	0	nt	-4	3
CCC1(CC)Cc2ccccc2-c2nc(NCCO)[nH]c(=O)c21	168*	19	nt	20	1
C[C@@H]1CN([C@@H](C)CO)C(=O)Cc2cc(NC(=O)Nc3ccccc3)ccc2O[C@H]1CN(C)Cc1ccc(C(=O)O)cc1	nt	nt	-2	nt	nt
CCOC(=O)c1cnc2c(C(=O)OCC)cnn2c1N	6	4	-4	-8	10
CCOP(=O)(OCC)c1nc(-c2cccc3ccccc23)oc1N1CCCCC1	175*	3	2	2	2
c1ccc(-c2ccc(C3=Nn4c(nnc4-c4cc(-c5ccccc5)n[nH]4)SC3)cc2)cc1	-3	31	0	44*	-3
CN(C)CCCNC(=O)C[C@H]1CC[C@H]2[C@@H](COc3ccc(NC(=O)c4ccccc4F)cc3C(=O)N2C)O1	nt	nt	-1	nt	nt
COc1ccc(CCNC(=O)c2cc3c(=O)n4cccc(C)c4nc3n(Cc3ccco3)c2=N)cc1OC	10	-2	0	12	-18
COc1ccc2nc(-c3cccc(N)c3)[nH]c2c1	177*	-8	nt	17	2
CSc1nc(NCC(C)O)c2c3c(sc2n1)CN(C)CC3 (stereo unspecified)	113*	-6	-1	8	-9
C[C@H]1CN([C@@H](C)CO)C(=O)c2cccc(NC(=O)c3ccncc3)c2O[C@H]1CN(C)S(=O)(=O)c1cccs1	nt	nt	-18	nt	nt
COc1cc(/C=N/NC(=O)c2cc(-c3ccccc3OC(C)C)nc3ccccc23)ccc1O	-3	5	nt	40*	-5
CCOc1ccc2cc(C(=O)c3ccccc3)c(=O)oc2c1	2	2	1	41*	-2
SMILES	Mtb FBA inh	Yp Topo-I inh	TcdB GH inh	GDH-TPI inh	PrPC TRFRET
Cc1cc(OCc2cn3cccnc3n2)ccc1Cl	8	-6	nt	6	4
CCOC(=O)C1CCCN(c2oc(-c3ccc(OC)cc3)nc2C#N)C1 (stereo unspecified)	132*	9	2	-2	7
COc1ccc(C(=O)Nc2ccc(S(=O)(=O)N3CCCCC3)cc2)cc1OC	-1	10	nt	-9	2
COc1ccc(CN2CCc3cc(OC)c(OC)cc3C2)cc1O	-1	0	-1	1	-4
O=C(NCc1ccccc1)c1cc2ccc(O)cc2oc1=O	+	-7	-1	0	-4
CCOC(=O)CCc1c(C)nc2c(c(C)nn2-c2ccc(C)cc2)c1C	8	4	1	0	1
COc1ccc(C2=NN(c3ccc(C(=O)O)cc3)C(c3ccc(OC)c(OC)c3)C2)cc1 (stereo unspecified)	+	4	0	35*	-3
Cc1c(C)c2cc(Cl)c(O)c(CN(C)C)c2oc1=O	+	-2	nt	15	-3
COc1cccc(/C=N/NC(=O)c2[nH]c(C)c(C(=O)N/N=C/c3cccc(OC)c3O)c2C)c1O	1	-14	nt	43*	0
Oc1c(Cl)cc(CN2CCOCC2)c2cccnc12	0	-4	-1	0	5
N#Cc1nc(-c2ccccc2F)oc1NCc1cccc2c1OCO2	14	2	1	13	0
O=C(Cc1cc(=O)oc2cc(O)ccc12)NCC1CCC(C(=O)O)CC1 (stereo unspecified)	+	0	nt	10	-1
Cc1cc(S(=O)(=O)Nc2c(NC3CCCCC3)c3ccccc3oc2=O)ccc1F	5	13	1	6	1
COc1ccc(/C=N/NC(=O)c2nc(-c3ccccc3)n(-c3ccccc3)n2)cc1OC	2	28	-1	37*	-8
CNc1oc(/C=C/c2cccc(OC)c2)nc1C#N	+	7	nt	28	nt
Cc1ccc(CSc2nc3c(c(SCC(=O)O)n2)CCCC3)cc1	3	7	nt	-5	4
CCC(=O)NC(=S)Nc1cccc(-c2nc3ncccc3o2)c1	-1	9	nt	10	6
C[C@H](CO)N1C[C@H](C)[C@H](CN(C)Cc2ccc(Oc3ccccc3)cc2)Oc2ccc(NC(=O)CCC(F)(F)F)cc2C1=O	nt	nt	0	nt	nt
Cc1cc(C(=O)Nc2ncc(C)s2)c2ccccc2n1	3	-1	10*	4	14
c1ccc2[nH]c(-c3ccc4c(c3)OCO4)nc2c1	20	6	11*	4	6
COc1cc(/C=N/NC(=O)C(=O)NCc2cccnc2)ccc1O	0	-10	nt	34*	5
COc1cc(C(=O)Nc2scc(-c3ccccc3)c2C(=O)O)cc(OC)c1OC	7	9	13*	29	-1
S=c1[nH]nc(-c2cc3ccccc3o2)n1Cc1ccccc1	132*	-1	nt	20	15
COc1ccc(CCn2c(=N)c(C(=O)NC3CCCC3)cc3c(=O)n4ccccc4nc32)cc1OC	-2	8	0	9	-25
CS(=O)(=O)c1ccc(C(=O)Nc2cccc(-c3nc4ccccc4[nH]3)c2)cc1	6	-10	-2	3	3
